Experimental findings from PubChem BioAssay are described below.

Active and inactive are the calls of the source. Unless noted, the rule behind the calls is not given here.

Test [1] relates to Wnt5a (protein binding on small-molecule microarray). Description: small molecules binding Wnt5a protein – biophysical, small-molecule microarray, 635/667 nm fluorescence, primary screen (AID 1142).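 Note: fluorescence read at 667 nm with signal to noise per printed feature.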 Conditions: 635 nm fluorescence, higher = more signal.
Test [2] is described as follows: ATP-based viability of Huh7 replicon cells – cell-based, CellTiter-Glo luminescence, basal, 48 h, cytotoxicity control for HCV replication inhibitor project, primary screen (AID 1143).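 Note: Huh7 hepatoma cells carrying a hepatitis C replication reporter with no stimulus; test concentration not given here.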 The conditions noted are these: higher = more signal, called active from +8 up or from −8 down. (In general: A replicon is a self-replicating genome or part of one, used to study replication in cells.)

Test [3] is described as follows: Pseudomonas biofilm growth suppression – PAO1 strain, BacTiter-Glo luminescence, LB-PBS, primary screen (AID 1144). Conditions: P. aeruginosa PAO1 biofilm, 12 h, higher = more signal.
The nature of test [4]: basal CRE-LacZ reporter activity in PC12 – cell-based, unstimulated, primary screen (AID 1145). The conditions noted are these: no forskolin, luminescence, 4.5 h, higher = more signal, called active from +8 up or from −8 down.
A short description of test [5]: forskolin-driven CRE-LacZ activity in PC12 – cell-based, CRE-LacZ reporter, forskolin-stimulated, primary screen (AID 1146).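 Note: PC12 cells with 6xCRE LacZ reporter stimulated by forskolin 10 µM; beta-galactosidase reporter signal reflecting CREB driven transcription.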 Conditions: luminescence, 4.5 h, higher = more signal, called active from +8 up or from −8 down.
Test [6] addresses Streptavidin (Streptomyces avidinii) (UniProt P22629). Description: compounds binding control protein streptavidin – biophysical, small-molecule microarray, 635/667 nm fluorescence, artefact control for SMM compound annotation, primary screen (AID 1147).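 Note: signal reflects streptavidin binding to arrayed compounds as a control protein.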 The conditions noted are these: higher = more signal.
A short description of test [7]: probe aInhba binding on compound microarray – biochemical, small-molecule microarray, 635/667 nm fluorescence, primary screen (AID 1148).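 Note: score merges 667nm spot fluorescence with signal-to-noise for antibody binding to printed compounds.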 The conditions noted are these: higher = more signal.
For test [8], the target named is Torsin-1A (Homo sapiens) (UniProt O14656). Description: TOR1A wild-type binding on microarray – cell lysate, small-molecule microarray, lysate, 635/667 nm, primary screen (AID 1149). Conditions: COS7 hTOR1A-WT lysate, 635 nm fluorescence, higher = more signal.
For test [9] the target is unchanged. Kind of test: torsin A mutant lysate binding on microarrays – cell lysate, small-molecule microarray, COS7 lysate, 635/667 nm fluorescence, primary screen (AID 1150).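 Note: score pools 667 nm emission and signal to noise measuring lysate protein binding.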 The conditions noted are these: COS7 hTOR1A mutant lysate, 635 nm fluorescence, higher = more signal.
Test [10] relates to Sonic hedgehog protein (Shh). Kind of test: Sonic hedgehog microarray binding compounds – biochemical, small-molecule microarray, 635/667 nm fluorescence, primary screen (AID 1151).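 Note: Shh protein binding to compounds spotted on small-molecule microarray slides; score combines spot fluorescence intensity with signal-to-noise across triplicate slides.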 Conditions: 635 nm fluorescence, higher = more signal.

Sequence of Torsin-1A (Homo sapiens) (O14656 whole entry, looked up): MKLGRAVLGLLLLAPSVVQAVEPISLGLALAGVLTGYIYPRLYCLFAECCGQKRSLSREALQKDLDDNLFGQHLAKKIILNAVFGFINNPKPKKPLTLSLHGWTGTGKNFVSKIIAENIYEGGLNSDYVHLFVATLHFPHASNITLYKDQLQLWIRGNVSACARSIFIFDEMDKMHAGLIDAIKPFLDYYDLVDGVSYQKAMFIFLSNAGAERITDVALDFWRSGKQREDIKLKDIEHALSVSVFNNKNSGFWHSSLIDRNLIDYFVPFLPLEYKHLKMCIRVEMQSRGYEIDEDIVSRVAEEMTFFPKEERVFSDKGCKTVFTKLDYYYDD
Sequence of Streptavidin (Streptomyces avidinii) (P22629 whole entry, looked up): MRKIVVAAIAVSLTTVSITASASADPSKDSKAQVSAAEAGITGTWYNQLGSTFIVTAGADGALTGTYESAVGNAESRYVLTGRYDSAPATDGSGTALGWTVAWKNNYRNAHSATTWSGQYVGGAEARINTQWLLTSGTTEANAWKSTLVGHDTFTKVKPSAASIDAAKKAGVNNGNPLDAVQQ

For the molecule `C=C(COC)C(=O)CC[C@H](OC(=O)c1cccnc1)c1ccc(CO)o1`, the composite z-score in test [1] was 0.196; in test [6] it was -0.184; in test [7] it was 0.13; in test [8], 2.19; in test [9] it was -0.0291; in [10], 1.41. The z-score in [2] was -0.319 (inactive); in test [3] it was 0.312 (inactive); in [4], 0.522 (inactive); in test [5], 0.756 (inactive).
On to `C=CCC(OC(C)=O)[C@@H]1[C@@H](N(Cc2cccc3ccccc23)C(=O)c2ccc(-c3ccccc3)cc2)c2cc(OCCCO)ccc2N1C(=O)c1ccc(-c2ccccc2)cc1` (stereo not given in full), for which the composite z-score in [1] was 0.09; in test [6], 0.361; in [7] it was 0.114; in [8], 0.162; in [9], 0.0809; in test [10], 0.286. Also, the z-score in [2] was 0.457 (inactive); in [3] it was -0.1 (inactive); in [4] it was 0.367 (inactive); in test [5], 0.859 (inactive).
Regarding `CC(C)c1ccc(NN2C(C(O)Cc3ccccc3)C=CC3C(=O)N(c4ccccc4)C(=O)C32)cc1` (stereo not given), the composite z-score was 0.204 in test [1]; 1.87 in [6]; -0.152 in [7]; 0.14 in test [8]; 0.815 in test [9]; -0.154 in [10]. Moreover, the z-score was -0.695 (inactive) in test [2], -0.221 (inactive) in test [3], 0.243 (inactive) in [4] and 2.48 (inactive) in test [5].
Regarding `O=C1NC(=O)C2C1C=CC(C(O)c1ccccn1)N2Nc1ccc(Cl)cc1Cl` (stereo not given), the composite z-score in test [1] was 0.0314; in test [6] it was 1.16; in [7], -0.101; in test [8] it was -0.117; in [9], 0.175; in test [10] it was -0.517. In addition, the z-score in test [2] is 0.203 (inactive); in test [3] it was -0.595 (inactive); in [4], 0.0535 (inactive); in [5] it was -0.0259 (inactive).
With `C=C(C(=O)CC[C@H](OC(=O)c1ccccc1-c1ccccc1C(=O)O)c1ccccc1OCCO)C(C)C`, the composite z-score is 0.121 in test [1]; -0.344 in [6]; 0.0569 in test [7]; 0.659 in [8]; 0.34 in test [9]; 1.49 in test [10]. In addition, the z-score in [2] was -0.594 (inactive); in test [3] it was -0.0112 (inactive); in test [4], 3.25 (inactive); in [5], 1.19 (inactive).
Take `C[C@@H]1ON(c2ccc(I)cc2)[C@H](c2ccc(OC(=O)OC(C)(C)C)cc2)[C@H]1C(=O)N1C(=O)OC[C@H]1Cc1ccccc1`: the composite z-score in test [1] was 0.0472; in test [6] it was 0.573; in [7], -0.0468; in test [8] it was 0.0475; in test [9], 0.624; in test [10] it was 0.639. Moreover, the z-score in test [2] is -1.32 (inactive); in test [3] it was -0.829 (inactive); in [4], -0.415 (inactive); in [5] it was -0.642 (inactive).
As for `COc1cccc(/C=C(\C#N)C(=O)Nc2c(C)n(C)n(-c3ccccc3)c2=O)c1`, the composite z-score in [1] is 0.152; in [6] it was 0.841; in test [7] it was -0.206; in test [8], 0.217; in test [9], 0.285; in [10] it was 0.241. The z-score in test [2] was -2.45 (inactive); in [3], -1.47 (inactive); in test [4], -0.788 (inactive); in test [5] it was -0.821 (inactive).
Consider `O=C1[C@@]23C=C(Br)[C@H](C[C@@H]2COC3)[C@@]12CO2`, for which the composite z-score in [1] was 0.731; in test [6], -0.129; in test [7] it was -0.0986; in test [8], 0.283; in [9], 0.276; in [10], 0.497. Further, the z-score in [2] is 0.762 (inactive); in test [3], 0.461 (inactive); in [4], -0.329 (inactive); in test [5], 2.56 (inactive).
For `O=c1cccc(-c2ccc(F)cc2)o1`, the composite z-score in test [1] was found to be 0.0405; in test [6] it was 0.386; in [7], 0.179; in test [8], 0.309; in test [9], 0.0586; in test [10] it was 0.559. Moreover, the z-score in test [2] is 0.0779 (inactive); in test [3], -0.291 (inactive); in test [4] it was -0.433 (inactive); in test [5] it was 1.01 (inactive).
On to `C=CCC(OC(C)=O)[C@@H]1[C@@H](N(Cc2cccc3ccccc23)C(=O)c2cccc3ccccc23)c2cc(OCCCO)ccc2N1C(=O)c1ccc2ccccc2c1` (stereo not given in full), for which the composite z-score in test [1] was -0.23; in test [6] it was -0.0629; in test [7] it was -0.0288; in test [8] it was 0.0265; in test [9] it was -0.252; in test [10], 0.49. The z-score in test [2] is -2.35 (inactive); in test [3], 0.311 (inactive); in test [4] it was -1.1 (inactive); in test [5], 1.03 (inactive).
Consider `CCCNC(=O)[C@@]1(Sc2ccc(C)cc2)CC(=O)N(C2CCCCC2)[C@@H]1c1ccc(CO)cc1I`, for which the composite z-score in test [1] was 0.108; in [6], 0.133; in test [7], -0.198; in [8], 0.0272; in test [9] it was 0.197; in [10], -0.158. The z-score was -2.76 (inactive) in [2], 0.687 (inactive) in test [3], 0.272 (inactive) in test [4] and 1.38 (inactive) in [5].
In the case of `CO[C@H]1O[C@H](CO)[C@@H](OC(=O)c2ccc(Br)cc2)[C@@H]2OC(=O)[C@H](Cc3ccccc3)C/C=C/C[C@@H](Cc3ccccc3)C(=O)O[C@@H]12`, the composite z-score in [1] was 0.293; in test [6] it was 0.088; in test [7] it was -0.263; in test [8], -0.295; in test [9], -0.0307; in test [10], 0.984. For the same molecule, the z-score is -3.95 (inactive) in [2], -1.16 (inactive) in [3], -0.0017 (inactive) in test [4] and -0.175 (inactive) in test [5].
In the case of `CCCCCN1CC=CC23O[C@@H]4/C=C\CCC(C)OC(=O)C4[C@H]2C(=O)N(CCCCCCO)[C@@H]3C1=O` (stereo not given in full), the composite z-score was -0.399 in [1]; -0.749 in test [6]; -0.153 in [7]; -0.96 in [8]; 0.109 in [9]; 0.758 in [10]. In addition, the z-score is 0.259 (inactive) in [2], -0.943 (inactive) in test [3], 0.467 (inactive) in [4] and 0.938 (inactive) in test [5].
In the case of `CCOC(=O)C[C@H]1[C@H](OC(=O)c2ccc(-c3ccccc3)cc2)[C@@H](NC(=O)Cc2ccc(OC)cc2)c2cc(OCCCO)ccc2N1C(=O)Cc1ccc(OC)cc1`, the composite z-score in [1] is -0.0129; in test [6], -0.0417; in test [7], -0.128; in test [8] it was -0.305; in test [9], 0.0922; in [10], -0.259. In addition, the z-score in [2] is 0.247 (inactive); in test [3], 0.00724 (inactive); in test [4], 0.773 (inactive); in test [5], -0.834 (inactive).
